In the supplement of paper PMC11732987, “Enantioselective OTUD7B fragment discovery through chemoproteomics screening and high-throughput optimisation” (Communications Chemistry, 2025):

Legend:
Assay in all cases: log2 ratio of Biotin-Ahx-Ub-VS probe labelling (fragment/DMSO); higher = less target engagement (more negative = stronger competition), active = hit call of the paper (q ≤ 0.05, log2 ratio ≤ -1)
Conditions in all cases: compound concentration: 200 uM; treatment time: 3 h
USP42 = biological target: T1, USP42 (UniProt Q9H9J4)
T1 sequence (whole entry): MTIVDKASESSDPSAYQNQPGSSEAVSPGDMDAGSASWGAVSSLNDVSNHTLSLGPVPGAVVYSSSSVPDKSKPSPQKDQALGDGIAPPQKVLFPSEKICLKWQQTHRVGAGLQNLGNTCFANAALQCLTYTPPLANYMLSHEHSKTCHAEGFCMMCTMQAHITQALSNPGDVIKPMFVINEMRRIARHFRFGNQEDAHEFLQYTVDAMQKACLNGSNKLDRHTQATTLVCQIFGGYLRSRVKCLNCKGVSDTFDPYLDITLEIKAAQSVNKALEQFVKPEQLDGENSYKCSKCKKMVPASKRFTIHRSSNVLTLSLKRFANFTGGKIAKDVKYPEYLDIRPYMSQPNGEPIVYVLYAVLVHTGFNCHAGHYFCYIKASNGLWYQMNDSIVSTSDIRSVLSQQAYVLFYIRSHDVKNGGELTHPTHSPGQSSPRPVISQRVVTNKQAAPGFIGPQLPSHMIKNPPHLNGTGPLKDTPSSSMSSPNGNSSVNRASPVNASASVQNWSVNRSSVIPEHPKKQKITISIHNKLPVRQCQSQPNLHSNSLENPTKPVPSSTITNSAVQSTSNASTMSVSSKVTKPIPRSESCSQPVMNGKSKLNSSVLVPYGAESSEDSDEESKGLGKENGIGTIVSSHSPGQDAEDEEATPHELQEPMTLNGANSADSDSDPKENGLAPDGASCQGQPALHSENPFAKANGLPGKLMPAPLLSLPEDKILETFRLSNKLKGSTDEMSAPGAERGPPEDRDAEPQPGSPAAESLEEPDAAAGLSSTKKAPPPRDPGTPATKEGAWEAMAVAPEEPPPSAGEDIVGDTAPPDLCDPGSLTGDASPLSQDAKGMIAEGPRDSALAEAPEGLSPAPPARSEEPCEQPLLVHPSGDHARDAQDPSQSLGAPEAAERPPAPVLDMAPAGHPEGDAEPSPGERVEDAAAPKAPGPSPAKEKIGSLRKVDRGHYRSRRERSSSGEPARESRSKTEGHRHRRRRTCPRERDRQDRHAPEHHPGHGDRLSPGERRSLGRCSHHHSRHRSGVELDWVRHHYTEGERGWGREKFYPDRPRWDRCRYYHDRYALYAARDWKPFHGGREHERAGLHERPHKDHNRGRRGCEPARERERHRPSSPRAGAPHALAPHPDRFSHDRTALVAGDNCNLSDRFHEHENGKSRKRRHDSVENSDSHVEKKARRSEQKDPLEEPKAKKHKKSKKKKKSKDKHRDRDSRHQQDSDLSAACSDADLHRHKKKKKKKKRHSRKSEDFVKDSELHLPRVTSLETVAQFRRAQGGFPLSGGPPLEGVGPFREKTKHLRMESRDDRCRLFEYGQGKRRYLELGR
How it was run: (§1)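 Using Biotin-Ahx-Ub-VS at 0.5 µM final for 1 h, DUBs were labelled in HEK293T lysate (495 µg per sample) that had first been treated in triplicate with fragment at 200 µM or vehicle for 3 h. NeutrAvidin enrichment, LysC and trypsin digestion and diaPASEF LC-MS/MS followed. Spectronaut label-free quantities were global-median-normalised. Values are average log2 fragment/vehicle ratios by unpaired t-test, using proteins with ≥2 unique peptides.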

USP46 = USP46 (UniProt P62068)
How it was run: as §1

USP47 = biological target: T2, USP47 (UniProt Q96K76)
T2 sequence (whole entry): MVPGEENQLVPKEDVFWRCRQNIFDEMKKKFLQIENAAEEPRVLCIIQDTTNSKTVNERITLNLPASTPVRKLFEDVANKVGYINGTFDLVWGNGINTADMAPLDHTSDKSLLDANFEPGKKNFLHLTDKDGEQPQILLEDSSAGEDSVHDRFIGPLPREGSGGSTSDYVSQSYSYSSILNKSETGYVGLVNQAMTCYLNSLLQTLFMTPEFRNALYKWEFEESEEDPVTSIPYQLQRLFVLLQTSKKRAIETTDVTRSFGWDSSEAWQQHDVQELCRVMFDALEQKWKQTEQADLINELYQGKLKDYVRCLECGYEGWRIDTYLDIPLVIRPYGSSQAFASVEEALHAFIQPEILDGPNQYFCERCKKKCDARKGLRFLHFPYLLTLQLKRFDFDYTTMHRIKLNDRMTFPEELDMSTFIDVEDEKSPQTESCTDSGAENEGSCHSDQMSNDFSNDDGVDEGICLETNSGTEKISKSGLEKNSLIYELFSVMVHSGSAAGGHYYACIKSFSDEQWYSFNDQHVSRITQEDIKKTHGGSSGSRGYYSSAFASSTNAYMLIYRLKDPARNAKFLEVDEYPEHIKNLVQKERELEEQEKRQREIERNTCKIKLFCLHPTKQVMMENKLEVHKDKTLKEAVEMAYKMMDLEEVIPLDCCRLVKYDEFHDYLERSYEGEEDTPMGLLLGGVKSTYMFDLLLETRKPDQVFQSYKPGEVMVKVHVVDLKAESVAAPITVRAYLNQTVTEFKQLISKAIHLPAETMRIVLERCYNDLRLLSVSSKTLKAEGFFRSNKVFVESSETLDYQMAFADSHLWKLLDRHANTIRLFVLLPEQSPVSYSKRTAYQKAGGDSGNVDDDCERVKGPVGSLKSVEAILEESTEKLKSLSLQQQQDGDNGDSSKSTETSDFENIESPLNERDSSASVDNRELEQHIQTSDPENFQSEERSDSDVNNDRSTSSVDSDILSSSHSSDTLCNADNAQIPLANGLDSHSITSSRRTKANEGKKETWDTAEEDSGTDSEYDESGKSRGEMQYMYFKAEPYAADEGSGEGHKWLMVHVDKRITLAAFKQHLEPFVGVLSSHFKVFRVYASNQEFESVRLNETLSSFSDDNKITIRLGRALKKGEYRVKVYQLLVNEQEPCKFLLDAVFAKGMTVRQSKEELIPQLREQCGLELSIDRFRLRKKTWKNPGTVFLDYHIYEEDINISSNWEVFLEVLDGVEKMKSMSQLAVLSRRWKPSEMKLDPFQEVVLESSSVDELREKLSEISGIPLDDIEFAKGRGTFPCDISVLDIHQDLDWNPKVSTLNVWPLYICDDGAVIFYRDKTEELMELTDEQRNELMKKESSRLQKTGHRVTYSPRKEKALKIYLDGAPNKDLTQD
How it was run: as §1

USP48 = biological target: T3, USP48 (UniProt Q86UV5)
T3 sequence (whole entry): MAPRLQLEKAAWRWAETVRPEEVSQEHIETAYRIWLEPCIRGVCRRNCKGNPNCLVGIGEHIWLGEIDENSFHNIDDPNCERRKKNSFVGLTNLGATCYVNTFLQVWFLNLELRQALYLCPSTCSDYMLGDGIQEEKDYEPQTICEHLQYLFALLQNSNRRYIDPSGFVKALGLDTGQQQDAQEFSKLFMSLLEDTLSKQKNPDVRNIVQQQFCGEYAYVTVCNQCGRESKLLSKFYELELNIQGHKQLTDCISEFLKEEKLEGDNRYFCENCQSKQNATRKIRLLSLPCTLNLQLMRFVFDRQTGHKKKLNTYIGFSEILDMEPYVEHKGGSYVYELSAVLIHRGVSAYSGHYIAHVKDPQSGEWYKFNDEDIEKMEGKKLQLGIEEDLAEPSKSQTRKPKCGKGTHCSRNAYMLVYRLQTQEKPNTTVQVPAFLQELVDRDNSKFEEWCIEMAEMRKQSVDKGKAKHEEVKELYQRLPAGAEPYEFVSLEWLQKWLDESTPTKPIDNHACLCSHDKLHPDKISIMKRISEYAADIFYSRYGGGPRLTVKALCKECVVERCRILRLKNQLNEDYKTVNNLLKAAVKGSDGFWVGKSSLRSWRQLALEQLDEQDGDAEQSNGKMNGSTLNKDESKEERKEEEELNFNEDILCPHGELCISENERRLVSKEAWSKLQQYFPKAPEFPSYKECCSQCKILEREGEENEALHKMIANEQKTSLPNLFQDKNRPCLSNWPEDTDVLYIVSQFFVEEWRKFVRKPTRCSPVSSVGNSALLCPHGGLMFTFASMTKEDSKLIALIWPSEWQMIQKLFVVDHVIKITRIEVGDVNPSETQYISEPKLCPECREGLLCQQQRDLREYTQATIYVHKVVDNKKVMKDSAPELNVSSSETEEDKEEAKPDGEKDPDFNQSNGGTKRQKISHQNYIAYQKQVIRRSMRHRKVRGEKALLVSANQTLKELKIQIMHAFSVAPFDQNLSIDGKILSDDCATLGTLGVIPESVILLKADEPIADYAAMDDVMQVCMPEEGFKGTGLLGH
How it was run: as §1

USP5 = biological target: T4, USP5 (UniProt P45974)
T4 sequence (whole entry): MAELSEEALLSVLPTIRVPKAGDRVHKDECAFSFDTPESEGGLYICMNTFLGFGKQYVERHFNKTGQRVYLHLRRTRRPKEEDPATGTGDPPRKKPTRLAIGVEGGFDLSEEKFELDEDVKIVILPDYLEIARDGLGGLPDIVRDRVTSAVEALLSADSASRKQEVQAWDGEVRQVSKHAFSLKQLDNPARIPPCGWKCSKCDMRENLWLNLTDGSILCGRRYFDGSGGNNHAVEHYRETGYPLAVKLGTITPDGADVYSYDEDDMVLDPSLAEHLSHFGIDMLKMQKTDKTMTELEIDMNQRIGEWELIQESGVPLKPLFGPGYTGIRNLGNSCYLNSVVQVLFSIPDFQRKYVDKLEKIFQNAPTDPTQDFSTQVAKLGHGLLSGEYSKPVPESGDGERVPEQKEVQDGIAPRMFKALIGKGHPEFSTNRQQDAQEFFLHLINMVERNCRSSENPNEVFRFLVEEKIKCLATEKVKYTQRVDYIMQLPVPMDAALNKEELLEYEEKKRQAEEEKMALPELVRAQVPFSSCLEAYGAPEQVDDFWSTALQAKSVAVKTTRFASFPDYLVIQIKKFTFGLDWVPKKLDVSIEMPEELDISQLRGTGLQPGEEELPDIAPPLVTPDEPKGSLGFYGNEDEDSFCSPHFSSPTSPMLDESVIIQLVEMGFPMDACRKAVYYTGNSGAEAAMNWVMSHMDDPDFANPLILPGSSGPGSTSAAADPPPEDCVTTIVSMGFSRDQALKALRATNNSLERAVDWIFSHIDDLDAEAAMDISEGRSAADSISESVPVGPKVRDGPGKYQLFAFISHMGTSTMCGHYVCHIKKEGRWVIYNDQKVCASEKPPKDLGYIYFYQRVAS
How it was run: as §1

USP54 = USP54 (UniProt Q70EL1)
How it was run: as §1

USP7 = USP7 (UniProt Q93009)
How it was run: as §1

USP8 = biological target: T5, USP8 (UniProt P40818)
T5 sequence (whole entry): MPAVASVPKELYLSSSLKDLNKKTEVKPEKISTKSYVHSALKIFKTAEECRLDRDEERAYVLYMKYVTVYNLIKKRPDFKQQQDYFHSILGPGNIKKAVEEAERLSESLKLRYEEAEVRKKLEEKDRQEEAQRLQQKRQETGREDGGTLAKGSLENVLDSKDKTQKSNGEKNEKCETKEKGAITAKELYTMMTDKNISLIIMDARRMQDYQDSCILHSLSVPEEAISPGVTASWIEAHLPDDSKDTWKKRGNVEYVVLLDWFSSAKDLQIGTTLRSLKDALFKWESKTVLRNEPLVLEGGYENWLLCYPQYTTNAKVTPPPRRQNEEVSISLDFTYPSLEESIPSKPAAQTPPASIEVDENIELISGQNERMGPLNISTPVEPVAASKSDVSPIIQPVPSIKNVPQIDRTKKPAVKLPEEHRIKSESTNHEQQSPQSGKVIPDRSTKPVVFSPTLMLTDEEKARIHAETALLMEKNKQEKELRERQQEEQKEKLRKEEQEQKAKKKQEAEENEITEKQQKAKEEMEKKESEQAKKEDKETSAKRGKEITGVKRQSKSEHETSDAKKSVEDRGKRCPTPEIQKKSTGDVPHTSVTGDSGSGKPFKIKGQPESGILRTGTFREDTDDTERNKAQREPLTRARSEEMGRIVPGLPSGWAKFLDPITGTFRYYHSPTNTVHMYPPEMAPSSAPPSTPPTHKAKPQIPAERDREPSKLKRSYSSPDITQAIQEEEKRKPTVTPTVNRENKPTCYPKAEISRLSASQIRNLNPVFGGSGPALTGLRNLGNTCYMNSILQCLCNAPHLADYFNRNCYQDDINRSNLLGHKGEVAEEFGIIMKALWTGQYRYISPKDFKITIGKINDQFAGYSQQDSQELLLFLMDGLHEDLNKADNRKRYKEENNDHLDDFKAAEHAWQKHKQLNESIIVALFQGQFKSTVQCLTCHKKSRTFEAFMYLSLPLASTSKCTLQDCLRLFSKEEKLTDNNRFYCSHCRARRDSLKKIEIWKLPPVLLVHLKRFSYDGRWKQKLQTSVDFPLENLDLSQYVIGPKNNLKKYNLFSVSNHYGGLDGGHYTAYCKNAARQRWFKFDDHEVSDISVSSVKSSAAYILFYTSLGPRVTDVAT
How it was run: as §1

Measured: log2 ratio of Biotin-Ahx-Ub-VS probe labelling

Sequence of USP7 (Q93009 whole entry, looked up): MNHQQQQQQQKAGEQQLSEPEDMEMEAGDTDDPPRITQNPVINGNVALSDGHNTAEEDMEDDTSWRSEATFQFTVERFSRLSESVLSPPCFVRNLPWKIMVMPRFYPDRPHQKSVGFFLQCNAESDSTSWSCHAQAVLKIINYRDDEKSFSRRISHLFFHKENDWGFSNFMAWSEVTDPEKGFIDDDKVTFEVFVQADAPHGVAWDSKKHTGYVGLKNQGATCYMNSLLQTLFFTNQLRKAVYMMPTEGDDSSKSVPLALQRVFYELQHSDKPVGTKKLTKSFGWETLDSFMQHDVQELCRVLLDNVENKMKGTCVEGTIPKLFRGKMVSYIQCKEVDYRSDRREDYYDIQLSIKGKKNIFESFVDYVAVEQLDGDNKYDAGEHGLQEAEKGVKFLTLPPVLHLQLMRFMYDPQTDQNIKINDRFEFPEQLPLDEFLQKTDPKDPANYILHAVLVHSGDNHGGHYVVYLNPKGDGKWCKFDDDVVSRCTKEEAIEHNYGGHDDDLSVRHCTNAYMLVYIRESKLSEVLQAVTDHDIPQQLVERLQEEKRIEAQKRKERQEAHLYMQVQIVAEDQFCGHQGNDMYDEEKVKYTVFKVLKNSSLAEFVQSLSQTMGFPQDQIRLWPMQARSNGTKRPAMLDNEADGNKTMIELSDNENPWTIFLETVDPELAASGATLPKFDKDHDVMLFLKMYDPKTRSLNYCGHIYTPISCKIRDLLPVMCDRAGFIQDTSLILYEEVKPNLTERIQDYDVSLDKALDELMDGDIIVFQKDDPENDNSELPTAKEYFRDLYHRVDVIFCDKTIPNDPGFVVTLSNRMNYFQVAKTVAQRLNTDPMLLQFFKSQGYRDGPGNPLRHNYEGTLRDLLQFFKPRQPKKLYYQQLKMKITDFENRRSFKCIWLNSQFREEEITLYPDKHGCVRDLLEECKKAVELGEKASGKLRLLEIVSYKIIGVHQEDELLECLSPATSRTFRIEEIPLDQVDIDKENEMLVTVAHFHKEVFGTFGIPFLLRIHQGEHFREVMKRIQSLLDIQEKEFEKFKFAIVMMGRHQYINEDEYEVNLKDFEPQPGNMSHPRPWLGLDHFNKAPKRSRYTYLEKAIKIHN
Sequence of USP46 (P62068 whole entry): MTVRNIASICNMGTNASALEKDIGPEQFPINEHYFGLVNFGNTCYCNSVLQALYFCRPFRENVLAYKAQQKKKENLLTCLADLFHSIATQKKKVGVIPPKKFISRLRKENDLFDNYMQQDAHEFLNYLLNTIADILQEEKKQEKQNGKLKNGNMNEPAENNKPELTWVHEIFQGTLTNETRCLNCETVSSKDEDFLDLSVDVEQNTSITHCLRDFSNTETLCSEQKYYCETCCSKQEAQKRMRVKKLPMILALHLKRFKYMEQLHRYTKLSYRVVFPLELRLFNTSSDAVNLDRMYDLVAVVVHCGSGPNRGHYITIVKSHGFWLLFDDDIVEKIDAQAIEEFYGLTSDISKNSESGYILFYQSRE
Sequence of USP54 (Q70EL1 whole entry): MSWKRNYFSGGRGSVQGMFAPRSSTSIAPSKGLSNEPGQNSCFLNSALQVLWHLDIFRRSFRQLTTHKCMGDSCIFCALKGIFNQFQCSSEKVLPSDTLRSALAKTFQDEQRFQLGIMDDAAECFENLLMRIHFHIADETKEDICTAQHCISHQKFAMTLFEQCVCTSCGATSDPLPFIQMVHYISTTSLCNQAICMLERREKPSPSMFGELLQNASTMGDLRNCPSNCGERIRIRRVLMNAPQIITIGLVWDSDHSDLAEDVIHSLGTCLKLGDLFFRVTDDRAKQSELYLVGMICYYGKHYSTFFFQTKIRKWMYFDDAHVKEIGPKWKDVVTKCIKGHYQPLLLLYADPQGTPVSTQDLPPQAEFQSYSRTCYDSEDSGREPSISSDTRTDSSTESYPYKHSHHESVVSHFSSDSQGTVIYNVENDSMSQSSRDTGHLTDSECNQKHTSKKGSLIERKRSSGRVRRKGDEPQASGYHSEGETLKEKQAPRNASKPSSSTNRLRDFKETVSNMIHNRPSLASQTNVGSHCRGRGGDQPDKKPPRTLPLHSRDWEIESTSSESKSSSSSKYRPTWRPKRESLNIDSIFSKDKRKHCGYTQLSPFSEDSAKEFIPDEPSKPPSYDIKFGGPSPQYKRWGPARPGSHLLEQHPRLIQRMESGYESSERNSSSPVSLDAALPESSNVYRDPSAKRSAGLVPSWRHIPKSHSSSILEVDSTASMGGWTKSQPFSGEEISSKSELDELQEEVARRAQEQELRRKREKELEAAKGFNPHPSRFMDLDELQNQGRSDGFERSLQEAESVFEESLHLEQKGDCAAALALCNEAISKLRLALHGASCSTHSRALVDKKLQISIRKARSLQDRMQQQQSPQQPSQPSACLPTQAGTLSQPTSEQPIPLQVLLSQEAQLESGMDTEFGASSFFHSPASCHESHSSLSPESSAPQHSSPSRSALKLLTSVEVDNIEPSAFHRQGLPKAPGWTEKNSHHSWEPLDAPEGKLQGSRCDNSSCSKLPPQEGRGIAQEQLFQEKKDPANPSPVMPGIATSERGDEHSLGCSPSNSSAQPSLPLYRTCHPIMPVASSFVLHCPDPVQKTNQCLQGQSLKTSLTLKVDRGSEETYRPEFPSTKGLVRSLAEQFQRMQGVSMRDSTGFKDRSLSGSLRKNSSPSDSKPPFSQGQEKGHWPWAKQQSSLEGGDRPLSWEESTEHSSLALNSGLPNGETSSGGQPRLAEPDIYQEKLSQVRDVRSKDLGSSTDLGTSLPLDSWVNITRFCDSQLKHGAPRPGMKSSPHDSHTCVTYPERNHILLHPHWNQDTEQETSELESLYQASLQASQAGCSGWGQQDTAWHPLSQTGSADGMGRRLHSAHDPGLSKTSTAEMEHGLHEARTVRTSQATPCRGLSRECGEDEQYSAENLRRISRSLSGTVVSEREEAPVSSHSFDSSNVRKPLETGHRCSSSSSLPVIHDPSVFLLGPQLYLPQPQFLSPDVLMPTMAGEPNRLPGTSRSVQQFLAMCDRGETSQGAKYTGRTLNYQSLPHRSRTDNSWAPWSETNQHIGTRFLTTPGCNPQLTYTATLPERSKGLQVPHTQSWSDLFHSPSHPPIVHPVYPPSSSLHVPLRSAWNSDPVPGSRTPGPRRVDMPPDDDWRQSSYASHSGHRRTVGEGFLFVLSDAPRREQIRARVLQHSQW

O=C(CCl)NCc1cccc(F)c1
inactive: USP42 -0.105 | USP46 0.151 | USP47 -0.193 | USP48 -0.0573 | USP5 0.1 | USP54 0.396 | USP7 -0.069 | USP8 -0.0486
